# Data as given in publication PMC7862700, “An all-to-all approach to the identification of sequence-specific readers for epigenetic DNA modifications on cytosine”.
# Key:
# Test in all cases: DAPPL (digital affinity profiling via proximity ligation, sequencing); 10 mM Tris-HCl pH 7.5, 50 mM NaCl, 1 mM DTT, 4% glycerol, room temperature, 30 min; GST-TFs on glutathione beads, 16-mer random dsDNA library, 0.1% formaldehyde crosslink after washing; high values mean tight binding
# FLI1 = target: T1, FLI1 (Homo sapiens, UniProt Q01543 1-452); details: protein: recombinant; tags: N-terminal GST; dsDNA, one strand shown
# T1 sequence: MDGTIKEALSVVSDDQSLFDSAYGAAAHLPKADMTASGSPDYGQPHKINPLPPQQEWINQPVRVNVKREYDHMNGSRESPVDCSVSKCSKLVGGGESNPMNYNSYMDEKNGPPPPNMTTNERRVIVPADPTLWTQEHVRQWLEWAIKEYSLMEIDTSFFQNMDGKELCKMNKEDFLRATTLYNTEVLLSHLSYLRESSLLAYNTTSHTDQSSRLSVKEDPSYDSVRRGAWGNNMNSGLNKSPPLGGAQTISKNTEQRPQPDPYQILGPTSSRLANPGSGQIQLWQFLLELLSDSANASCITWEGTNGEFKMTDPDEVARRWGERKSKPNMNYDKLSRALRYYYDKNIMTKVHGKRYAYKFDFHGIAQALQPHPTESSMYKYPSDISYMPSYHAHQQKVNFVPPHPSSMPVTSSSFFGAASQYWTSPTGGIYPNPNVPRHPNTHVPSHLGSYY
# How it was run: (§1)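 Beads coated with glutathione captured GST-fused human transcription factors that had been expressed in yeast, and the factors were then given DNA barcodes and pooled with a tag-only sample. The pools were incubated with 200 nmole of a random double-stranded 16-mer DNA library in Tris/NaCl/DTT/glycerol buffer for 30 min at room temperature, washed, crosslinked with 0.1% formaldehyde and proximity-ligated with BsaI/T4 ligase at 37 °C for 1 h. PCR amplification and Illumina NextSeq500 sequencing came last. Binding signal is each hexamer's read frequency for a factor divided by its frequency for the tag-only sample.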
# ELK1 = target: T2, ELK1 (Homo sapiens, UniProt P19419 1-428); details: protein: recombinant; tags: N-terminal GST; dsDNA, one strand shown
# T2 sequence: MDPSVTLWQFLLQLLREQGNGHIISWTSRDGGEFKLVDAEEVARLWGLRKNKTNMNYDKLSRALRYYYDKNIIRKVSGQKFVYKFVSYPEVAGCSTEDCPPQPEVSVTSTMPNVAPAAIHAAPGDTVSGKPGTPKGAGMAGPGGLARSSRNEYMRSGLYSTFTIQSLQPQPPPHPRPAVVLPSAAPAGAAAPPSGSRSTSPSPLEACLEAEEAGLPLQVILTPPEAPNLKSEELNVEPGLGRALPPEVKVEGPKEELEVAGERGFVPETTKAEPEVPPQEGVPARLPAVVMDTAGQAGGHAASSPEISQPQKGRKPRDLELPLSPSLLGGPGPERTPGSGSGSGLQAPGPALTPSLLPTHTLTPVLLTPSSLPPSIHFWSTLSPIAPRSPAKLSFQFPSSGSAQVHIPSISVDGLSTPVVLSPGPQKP
# How it was run: as §1
# GABPA = target: T3, GABPA (Homo sapiens, UniProt Q06546 1-454); details: protein: recombinant; tags: N-terminal GST; dsDNA, one strand shown
# T3 sequence: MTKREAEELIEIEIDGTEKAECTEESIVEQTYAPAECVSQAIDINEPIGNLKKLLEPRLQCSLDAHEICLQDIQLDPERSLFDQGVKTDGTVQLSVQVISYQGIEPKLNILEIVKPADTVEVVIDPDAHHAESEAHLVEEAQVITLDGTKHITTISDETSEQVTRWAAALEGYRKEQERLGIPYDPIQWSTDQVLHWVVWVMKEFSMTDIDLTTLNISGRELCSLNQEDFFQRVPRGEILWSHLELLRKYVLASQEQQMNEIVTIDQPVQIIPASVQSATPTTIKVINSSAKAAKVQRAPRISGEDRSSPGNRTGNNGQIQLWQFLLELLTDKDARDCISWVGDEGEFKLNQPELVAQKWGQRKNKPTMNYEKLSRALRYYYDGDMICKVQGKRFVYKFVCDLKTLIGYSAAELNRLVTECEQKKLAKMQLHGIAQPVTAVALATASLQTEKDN
# How it was run: as §1
# ERG = target: T4, ERG (Homo sapiens, UniProt P11308 1-479); details: protein: recombinant; tags: N-terminal GST; dsDNA, one strand shown
# T4 sequence: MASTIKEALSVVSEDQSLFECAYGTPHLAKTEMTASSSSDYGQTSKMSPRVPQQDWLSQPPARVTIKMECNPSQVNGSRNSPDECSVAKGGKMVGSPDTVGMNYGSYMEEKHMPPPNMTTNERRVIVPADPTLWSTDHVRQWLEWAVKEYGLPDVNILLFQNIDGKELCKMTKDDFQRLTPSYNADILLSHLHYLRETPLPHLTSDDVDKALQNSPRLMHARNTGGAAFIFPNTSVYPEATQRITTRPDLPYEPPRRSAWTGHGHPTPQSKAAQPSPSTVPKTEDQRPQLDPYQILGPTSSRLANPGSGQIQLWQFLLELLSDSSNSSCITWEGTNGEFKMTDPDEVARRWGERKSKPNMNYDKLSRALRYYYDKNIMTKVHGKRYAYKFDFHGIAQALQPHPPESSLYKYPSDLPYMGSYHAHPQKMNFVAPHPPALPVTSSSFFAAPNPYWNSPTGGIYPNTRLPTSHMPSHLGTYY
# How it was run: as §1
# ELF1 = ELF1 (Homo sapiens, UniProt P32519 1-619); details: protein: recombinant; tags: N-terminal GST; dsDNA, one strand shown
# How it was run: as §1
# EHF = target: T5, EHF (Homo sapiens, UniProt Q9NZC4 1-300); details: protein: recombinant; tags: N-terminal GST; dsDNA, one strand shown
# T5 sequence: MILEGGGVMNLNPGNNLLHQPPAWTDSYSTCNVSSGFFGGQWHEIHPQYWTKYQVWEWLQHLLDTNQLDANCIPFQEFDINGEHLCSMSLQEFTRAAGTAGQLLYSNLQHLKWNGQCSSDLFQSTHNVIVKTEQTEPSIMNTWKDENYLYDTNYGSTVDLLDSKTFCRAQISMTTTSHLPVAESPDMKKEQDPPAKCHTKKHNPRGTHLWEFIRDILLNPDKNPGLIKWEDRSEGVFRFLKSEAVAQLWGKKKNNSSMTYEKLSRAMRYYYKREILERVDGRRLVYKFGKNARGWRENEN
# How it was run: as §1
# SPI1 = SPI1 (Homo sapiens, UniProt P17947 1-270); details: protein: recombinant; tags: N-terminal GST; dsDNA, one strand shown
# How it was run: as §1
# SPIB = SPIB (Homo sapiens, UniProt Q01892 1-262); details: protein: recombinant; tags: N-terminal GST; dsDNA, one strand shown
# How it was run: as §1
# ELK3 = target: T6, ELK3 (Homo sapiens, UniProt P41970 1-407); details: protein: recombinant; tags: N-terminal GST; dsDNA, one strand shown
# T6 sequence: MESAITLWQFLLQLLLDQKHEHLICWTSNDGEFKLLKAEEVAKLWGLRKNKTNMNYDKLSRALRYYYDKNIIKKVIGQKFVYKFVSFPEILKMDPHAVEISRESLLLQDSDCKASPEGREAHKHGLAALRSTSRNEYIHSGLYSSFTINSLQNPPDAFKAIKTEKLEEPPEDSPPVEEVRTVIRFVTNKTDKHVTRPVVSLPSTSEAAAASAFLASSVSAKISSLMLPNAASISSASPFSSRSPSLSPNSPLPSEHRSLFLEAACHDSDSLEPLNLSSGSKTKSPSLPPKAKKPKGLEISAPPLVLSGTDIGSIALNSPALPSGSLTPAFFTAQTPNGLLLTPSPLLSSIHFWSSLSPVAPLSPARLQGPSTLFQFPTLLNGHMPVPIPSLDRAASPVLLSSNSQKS
# How it was run: as §1
# FEV = target: T7, FEV (Homo sapiens, UniProt Q99581 1-238); details: protein: recombinant; tags: N-terminal GST; dsDNA, one strand shown
# T7 sequence: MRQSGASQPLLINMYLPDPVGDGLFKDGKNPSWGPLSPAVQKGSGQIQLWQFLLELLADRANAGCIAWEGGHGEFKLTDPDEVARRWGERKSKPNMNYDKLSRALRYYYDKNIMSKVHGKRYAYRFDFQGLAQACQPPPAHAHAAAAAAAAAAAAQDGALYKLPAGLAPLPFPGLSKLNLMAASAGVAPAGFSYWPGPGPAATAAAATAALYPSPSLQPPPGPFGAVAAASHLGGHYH
# How it was run: as §1
# ETV5 = ETV5 (Homo sapiens, UniProt P41161 1-510); details: protein: recombinant; tags: N-terminal GST; dsDNA, one strand shown
# How it was run: as §1
# HSF1 = HSF1 (Homo sapiens, UniProt Q00613 1-529); details: protein: recombinant; tags: N-terminal GST; chain copies: 3; dsDNA, one strand shown
# How it was run: as §1
# SPIC = target: T8, SPIC (Homo sapiens, UniProt Q8N5J4 1-248); details: protein: recombinant; tags: N-terminal GST; dsDNA, one strand shown
# T8 sequence: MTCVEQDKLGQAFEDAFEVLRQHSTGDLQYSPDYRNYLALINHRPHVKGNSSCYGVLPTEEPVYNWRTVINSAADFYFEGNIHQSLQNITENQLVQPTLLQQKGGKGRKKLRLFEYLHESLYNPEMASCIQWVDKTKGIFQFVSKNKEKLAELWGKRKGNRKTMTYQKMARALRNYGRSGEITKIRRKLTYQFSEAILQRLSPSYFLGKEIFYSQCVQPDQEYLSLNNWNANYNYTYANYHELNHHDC
# How it was run: as §1
# ELF4 = ELF4 (Homo sapiens, UniProt Q99607 1-663); details: protein: recombinant; tags: N-terminal GST; dsDNA, one strand shown
# How it was run: as §1
# ELK4 = target: T9, ELK4 (Homo sapiens, UniProt P28324-2 1-405); details: protein: recombinant; tags: N-terminal GST; dsDNA, one strand shown
# T9 sequence: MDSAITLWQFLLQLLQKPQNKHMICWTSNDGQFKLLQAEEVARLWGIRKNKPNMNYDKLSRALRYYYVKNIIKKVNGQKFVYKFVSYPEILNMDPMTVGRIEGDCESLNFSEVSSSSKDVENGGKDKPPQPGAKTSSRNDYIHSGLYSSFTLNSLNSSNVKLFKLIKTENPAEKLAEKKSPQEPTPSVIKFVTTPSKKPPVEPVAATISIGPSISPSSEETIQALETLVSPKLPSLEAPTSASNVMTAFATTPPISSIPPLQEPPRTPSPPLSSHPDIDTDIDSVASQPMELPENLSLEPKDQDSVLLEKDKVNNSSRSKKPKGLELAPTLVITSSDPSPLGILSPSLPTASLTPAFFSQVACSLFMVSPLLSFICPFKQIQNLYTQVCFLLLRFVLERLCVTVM
# How it was run: as §1
# ETV2 = target: T10, ETV2 (Homo sapiens, UniProt O00321 1-342); details: protein: recombinant; tags: N-terminal GST; dsDNA, one strand shown
# T10 sequence: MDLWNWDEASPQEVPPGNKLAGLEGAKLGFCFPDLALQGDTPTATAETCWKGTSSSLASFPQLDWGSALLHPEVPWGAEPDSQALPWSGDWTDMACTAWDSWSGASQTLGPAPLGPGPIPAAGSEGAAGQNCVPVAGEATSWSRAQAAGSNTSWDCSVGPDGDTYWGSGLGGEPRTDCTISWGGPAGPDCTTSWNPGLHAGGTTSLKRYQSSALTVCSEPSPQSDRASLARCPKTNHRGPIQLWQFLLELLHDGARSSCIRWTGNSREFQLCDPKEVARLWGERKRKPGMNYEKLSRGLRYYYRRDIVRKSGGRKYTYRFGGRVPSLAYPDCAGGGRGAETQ
# How it was run: as §1
# ELF3 = target: T11, ELF3 (Homo sapiens, UniProt P78545 1-371); details: protein: recombinant; tags: N-terminal GST; dsDNA, one strand shown
# T11 sequence: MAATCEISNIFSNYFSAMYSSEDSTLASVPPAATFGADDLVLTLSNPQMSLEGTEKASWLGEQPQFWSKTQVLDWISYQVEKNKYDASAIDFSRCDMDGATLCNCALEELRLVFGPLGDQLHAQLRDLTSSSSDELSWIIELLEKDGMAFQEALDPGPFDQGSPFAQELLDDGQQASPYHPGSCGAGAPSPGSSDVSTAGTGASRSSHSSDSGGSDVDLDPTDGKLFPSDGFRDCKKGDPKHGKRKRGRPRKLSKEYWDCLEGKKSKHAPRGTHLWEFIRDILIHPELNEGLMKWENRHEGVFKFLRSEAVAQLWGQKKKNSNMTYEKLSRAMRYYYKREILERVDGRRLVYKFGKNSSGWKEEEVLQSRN
# How it was run: as §1
# CRX = CRX (Homo sapiens, UniProt O43186 1-299); details: protein: recombinant; tags: N-terminal GST; dsDNA, one strand shown
# How it was run: as §1
# ETV1 = ETV1 (Homo sapiens, UniProt P50549 1-477); details: protein: recombinant; tags: N-terminal GST; dsDNA, one strand shown
# How it was run: as §1
# Chain of ETV1 (P50549 whole entry): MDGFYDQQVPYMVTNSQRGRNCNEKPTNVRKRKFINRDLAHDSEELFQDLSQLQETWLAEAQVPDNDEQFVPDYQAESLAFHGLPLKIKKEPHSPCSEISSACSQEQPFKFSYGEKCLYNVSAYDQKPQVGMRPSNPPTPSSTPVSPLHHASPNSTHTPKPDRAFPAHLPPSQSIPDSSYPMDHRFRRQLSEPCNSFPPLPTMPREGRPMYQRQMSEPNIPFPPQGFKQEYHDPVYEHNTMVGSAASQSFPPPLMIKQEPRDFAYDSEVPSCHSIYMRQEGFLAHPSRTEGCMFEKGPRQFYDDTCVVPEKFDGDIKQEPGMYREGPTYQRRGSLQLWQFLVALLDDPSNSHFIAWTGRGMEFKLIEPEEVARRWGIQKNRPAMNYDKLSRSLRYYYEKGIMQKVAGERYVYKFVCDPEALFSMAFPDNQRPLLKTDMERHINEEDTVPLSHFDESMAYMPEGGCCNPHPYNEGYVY
# Chain of ETV5 (P41161 whole entry): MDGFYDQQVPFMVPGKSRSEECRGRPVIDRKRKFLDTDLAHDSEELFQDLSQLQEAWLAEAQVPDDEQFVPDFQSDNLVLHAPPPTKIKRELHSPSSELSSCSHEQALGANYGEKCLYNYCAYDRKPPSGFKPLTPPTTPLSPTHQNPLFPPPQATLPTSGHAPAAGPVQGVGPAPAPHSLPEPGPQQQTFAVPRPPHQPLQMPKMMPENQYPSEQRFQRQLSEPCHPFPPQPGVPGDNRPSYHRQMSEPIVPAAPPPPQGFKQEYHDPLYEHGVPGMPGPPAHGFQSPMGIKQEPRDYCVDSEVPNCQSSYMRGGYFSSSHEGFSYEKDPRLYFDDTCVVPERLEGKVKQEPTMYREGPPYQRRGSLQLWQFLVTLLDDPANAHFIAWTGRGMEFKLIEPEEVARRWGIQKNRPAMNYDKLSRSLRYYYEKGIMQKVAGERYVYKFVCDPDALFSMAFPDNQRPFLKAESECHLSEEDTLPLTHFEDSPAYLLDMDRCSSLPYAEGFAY
# Chain of CRX (O43186 whole entry): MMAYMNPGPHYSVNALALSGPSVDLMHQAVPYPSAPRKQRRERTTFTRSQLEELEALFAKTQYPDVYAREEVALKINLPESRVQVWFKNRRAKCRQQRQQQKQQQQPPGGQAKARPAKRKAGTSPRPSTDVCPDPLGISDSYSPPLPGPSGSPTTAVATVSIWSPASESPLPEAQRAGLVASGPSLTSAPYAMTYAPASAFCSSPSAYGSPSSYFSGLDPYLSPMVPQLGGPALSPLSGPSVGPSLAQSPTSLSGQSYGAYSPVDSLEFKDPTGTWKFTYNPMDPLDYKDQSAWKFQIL
# Chain of ELF1 (P32519 whole entry): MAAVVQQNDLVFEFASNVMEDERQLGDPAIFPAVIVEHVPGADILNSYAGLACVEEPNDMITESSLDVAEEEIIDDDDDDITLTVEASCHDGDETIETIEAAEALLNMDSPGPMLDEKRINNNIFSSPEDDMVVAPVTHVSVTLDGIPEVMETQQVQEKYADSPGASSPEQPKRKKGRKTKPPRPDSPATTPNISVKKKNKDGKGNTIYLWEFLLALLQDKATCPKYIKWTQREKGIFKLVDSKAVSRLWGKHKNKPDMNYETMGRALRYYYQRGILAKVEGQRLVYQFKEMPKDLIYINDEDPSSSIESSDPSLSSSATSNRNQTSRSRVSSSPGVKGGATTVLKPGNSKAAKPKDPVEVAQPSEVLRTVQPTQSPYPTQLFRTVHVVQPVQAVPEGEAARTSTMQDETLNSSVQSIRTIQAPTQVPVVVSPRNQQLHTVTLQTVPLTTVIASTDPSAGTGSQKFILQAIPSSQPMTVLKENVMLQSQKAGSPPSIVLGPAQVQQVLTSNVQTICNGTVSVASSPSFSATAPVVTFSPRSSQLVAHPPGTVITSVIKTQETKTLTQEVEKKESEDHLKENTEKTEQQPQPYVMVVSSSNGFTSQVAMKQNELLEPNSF
# Chain of HSF1 (Q00613 whole entry): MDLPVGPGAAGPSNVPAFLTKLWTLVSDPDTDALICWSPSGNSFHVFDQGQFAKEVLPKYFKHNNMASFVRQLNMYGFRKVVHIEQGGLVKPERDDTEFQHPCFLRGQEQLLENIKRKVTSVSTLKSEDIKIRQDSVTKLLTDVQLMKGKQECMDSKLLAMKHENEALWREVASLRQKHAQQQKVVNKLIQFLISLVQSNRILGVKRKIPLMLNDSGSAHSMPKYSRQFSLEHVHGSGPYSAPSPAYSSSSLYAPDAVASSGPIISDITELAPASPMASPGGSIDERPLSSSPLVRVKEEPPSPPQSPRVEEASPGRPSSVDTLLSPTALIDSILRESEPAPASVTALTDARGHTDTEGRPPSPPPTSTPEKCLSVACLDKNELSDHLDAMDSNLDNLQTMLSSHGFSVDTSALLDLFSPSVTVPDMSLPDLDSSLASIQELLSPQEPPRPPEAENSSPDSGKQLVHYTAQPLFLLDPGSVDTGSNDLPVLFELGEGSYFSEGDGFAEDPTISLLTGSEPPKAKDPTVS
# Chain of ELF4 (Q99607 whole entry): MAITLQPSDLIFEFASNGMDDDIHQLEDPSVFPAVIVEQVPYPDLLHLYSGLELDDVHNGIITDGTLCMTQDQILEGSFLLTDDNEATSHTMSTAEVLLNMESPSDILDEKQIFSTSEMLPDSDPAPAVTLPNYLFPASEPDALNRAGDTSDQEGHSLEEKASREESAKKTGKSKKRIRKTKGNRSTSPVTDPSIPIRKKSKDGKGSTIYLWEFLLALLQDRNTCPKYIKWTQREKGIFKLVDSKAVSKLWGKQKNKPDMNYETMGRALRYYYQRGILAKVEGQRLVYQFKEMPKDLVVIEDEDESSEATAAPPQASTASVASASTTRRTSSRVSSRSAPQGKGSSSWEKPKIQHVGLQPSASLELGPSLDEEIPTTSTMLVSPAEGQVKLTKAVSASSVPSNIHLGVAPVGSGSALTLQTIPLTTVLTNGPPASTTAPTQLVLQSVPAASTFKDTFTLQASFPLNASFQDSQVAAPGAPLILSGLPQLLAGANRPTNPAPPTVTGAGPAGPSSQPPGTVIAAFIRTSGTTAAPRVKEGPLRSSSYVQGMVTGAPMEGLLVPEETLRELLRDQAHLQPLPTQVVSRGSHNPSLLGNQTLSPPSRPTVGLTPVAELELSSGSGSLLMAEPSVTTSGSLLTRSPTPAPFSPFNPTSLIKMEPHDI
# Chain of SPIB (Q01892 whole entry): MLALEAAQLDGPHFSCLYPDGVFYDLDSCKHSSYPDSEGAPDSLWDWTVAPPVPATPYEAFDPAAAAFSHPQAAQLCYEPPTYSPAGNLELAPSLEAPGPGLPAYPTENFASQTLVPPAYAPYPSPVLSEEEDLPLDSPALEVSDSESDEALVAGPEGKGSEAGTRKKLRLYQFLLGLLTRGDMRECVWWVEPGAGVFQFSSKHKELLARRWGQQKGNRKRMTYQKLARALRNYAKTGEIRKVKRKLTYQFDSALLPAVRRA
sequence,measurement,setting,value
TTCGTA,binding signal,FLI1,"1.32 fold enrichment (6-mer frequency, TF over GST control)"
same,binding signal,ELK1,"1.44 fold enrichment (6-mer frequency, TF over GST control)"
same,binding signal,GABPA,"1.29 fold enrichment (6-mer frequency, TF over GST control)"
same,binding signal,ERG,"1.38 fold enrichment (6-mer frequency, TF over GST control)"
same,binding signal,ELF1,"1.35 fold enrichment (6-mer frequency, TF over GST control)"
same,binding signal,EHF,"1.34 fold enrichment (6-mer frequency, TF over GST control)"
same,binding signal,SPI1,"1.24 fold enrichment (6-mer frequency, TF over GST control)"
same,binding signal,SPIB,"1.35 fold enrichment (6-mer frequency, TF over GST control)"
same,binding signal,ELK3,"1.41 fold enrichment (6-mer frequency, TF over GST control)"
same,binding signal,FEV,"1.3 fold enrichment (6-mer frequency, TF over GST control)"
same,binding signal,ETV5,"1.42 fold enrichment (6-mer frequency, TF over GST control)"
same,binding signal,HSF1,"1.33 fold enrichment (6-mer frequency, TF over GST control)"
same,binding signal,SPIC,"1.42 fold enrichment (6-mer frequency, TF over GST control)"
same,binding signal,ELF4,"1.39 fold enrichment (6-mer frequency, TF over GST control)"
same,binding signal,ELK4,"1.21 fold enrichment (6-mer frequency, TF over GST control)"
same,binding signal,ETV2,"1.37 fold enrichment (6-mer frequency, TF over GST control)"
same,binding signal,ELF3,"1.53 fold enrichment (6-mer frequency, TF over GST control)"
same,binding signal,CRX,"1.52 fold enrichment (6-mer frequency, TF over GST control)"
same,binding signal,ETV1,"1.25 fold enrichment (6-mer frequency, TF over GST control)"
